miR122 inh: miR-122 sensor activation; 340,000 compounds, 0.14% hits; AID 623901; Huh7 psiCHECK-miR122 Renilla luciferase sensor, 48 h; activation, % at 12.5 µM;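 active = mean activation of 30% or more, with every replicate also reaching 30%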;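 also: higher luciferase signal means stronger suppression of miR-122 activity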
Large screens that a line does not name were inactive. Many of the other results were omitted from the sample, so hits are more common in it than they were.

COc1ccc(S(=O)(=O)N(C)C[C@H]2Oc3ccc(NC(=O)Nc4ccc(C(F)(F)F)cc4)cc3C(=O)N([C@@H](C)CO)C[C@H]2C)cc1	none
Cc1ccc(-c2nc(C(Cl)Cl)c3ccccc3n2)cc1	miR122 inh 61
C[C@@H]1CN([C@@H](C)CO)S(=O)(=O)c2ccc(-c3ccccc3)cc2O[C@@H]1CN(C)C(=O)CC1CC1	none
CCCC(=O)Nc1ccc2c(c1)C(=O)N(C)C[C@H](OC)[C@@H](C)CN(CCC)[C@H](C)CO2	none
Cc1ccc(-c2cnc3c(c2)C(=O)N([C@H](C)CO)C[C@H](C)[C@H](CN(C)C(=O)Cc2cccnc2)O3)cc1	none
C[C@@H]1CN([C@H](C)CO)C(=O)c2cc(NC(=O)Nc3cccc4ccccc34)ccc2O[C@@H]1CN(C)C(=O)Nc1ccccc1	none
CCCNC(=O)N1C[C@@H]2[C@H](c3ccccc31)[C@@H](CO)N2Cc1cc(F)ccc1F	miR122 inh 35.9
C[C@H](CO)N1C[C@H](C)[C@@H](CN(C)C(=O)Cc2ccncc2)Oc2ncc(C#Cc3ccccc3F)cc2C1=O	none
COc1ccc(C(=O)N2C[C@H]3[C@@H](c4ccccc42)[C@@H](CO)N3C(=O)c2ccc(F)cc2)cc1	none
C/C=C/c1ccc2c(c1)O[C@@H](CN(C)C(=O)c1ccc3c(c1)OCO3)[C@@H](C)CN([C@@H](C)CO)S2(=O)=O	none
CO[C@H]1CN(C)C(=O)c2cc(NC(C)=O)ccc2OC[C@@H](C)N(C(=O)CN(C)C)C[C@@H]1C	none
Cc1cc(C(F)F)n2ncc(C(=O)NCCc3ccccc3Cl)c2n1	miR122 inh 33.3
Cc1ccc(-c2ccc3c(c2)O[C@H](CN(C)C(=O)NC(C)C)[C@H](C)CN([C@H](C)CO)S3(=O)=O)cc1	none
COc1ccc(NC(C)=O)cc1S(=O)(=O)Nc1ccc(S(=O)(=O)N2CCCCC2)cc1	none
O=C(c1ccc(F)cc1)N1C[C@H]2[C@@H](c3ccccc31)[C@@H](CO)N2C(=O)c1ccc(F)cc1	none
Cc1ccccc1OCC(=O)NNC(=O)Nc1ccc(Cl)cc1	none
CNC[C@H]1Oc2cc(-c3ccccc3OC)ccc2S(=O)(=O)N([C@@H](C)CO)C[C@@H]1C	none
COc1ccc(NC(=O)N2CCCCN3[C@@H](CO)[C@H](c4ccc(C#CCC(C)C)cc4)[C@@H]3C2)cc1	miR122 inh 33.2
C[C@@H]1CN([C@H](C)CO)S(=O)(=O)c2ccc(-c3ccccc3)cc2O[C@H]1CN(C)C(=O)CC1CC1	none
C[C@@H]1CN([C@@H](C)CO)C(=O)c2cc(-c3ccccc3F)cnc2O[C@H]1CN(C)Cc1ccccc1F	none
C[C@H](CO)N1C[C@H](C)[C@@H](CN(C)Cc2ccccc2)Oc2cc(-c3ccncc3)ccc2S1(=O)=O	none
C[C@@H]1CN([C@H](C)CO)S(=O)(=O)c2ccc(Br)cc2O[C@H]1CN(C)S(C)(=O)=O	none
C[C@@H]1CN([C@H](C)CO)C(=O)c2cccc(NC(=O)Nc3ccccc3)c2O[C@H]1CN(C)Cc1ccc(C(F)(F)F)cc1	none
CN1CCN(c2ccc(Cl)cc2NC(=O)c2ccc(S(=O)(=O)N3CCCCCC3)cc2)CC1	miR122 inh 40
Cc1cc(S(=O)(=O)NCC2CC2)c(Cl)cc1Cl	none
Oc1ccc2ccccc2c1/C=N/Nc1nnc(-c2ncc[nH]2)c2ccccc12	miR122 inh 60.6
C[C@@H]1CN([C@H](C)CO)C(=O)c2cc(C#Cc3ccccc3F)cnc2O[C@@H]1CN(C)C(=O)C1CCOCC1	none
COCCNC(=O)CSc1nc2ccccc2c(=O)n1CC1CCCO1 (stereo not drawn)	none
COc1cc2nc(C3CCC3)n(NC(=O)C3CCCC(OC)C3)c(=O)c2cc1OC (stereo not drawn)	miR122 inh 34.4
CN1C(=O)c2cc(NS(=O)(=O)c3ccc(Cl)cc3)ccc2OC[C@@H]2O[C@H](CC(=O)N3CCc4ccccc4C3)CC[C@H]21	miR122 inh 33.3
C[C@@H]1CN([C@H](C)CO)S(=O)(=O)c2ccc(-c3ccncc3)cc2O[C@H]1CN(C)Cc1cncnc1	none
C[C@@H]1CN([C@H](C)CO)S(=O)(=O)c2ccc(-c3ccccc3)cc2O[C@H]1CN(C)Cc1cccnc1	none
CCCCNS(=O)(=O)c1ccc2nc(-c3cccnc3)cc(C(=O)NC3CCCC3)c2c1	none
C[C@@H]1CN([C@@H](C)CO)C(=O)c2cc(NC(=O)Nc3ccc(C(F)(F)F)cc3)ccc2O[C@@H]1CN(C)CC1CCCCC1	miR122 inh 40
CCOc1ccc(-c2nnc(SCC(=O)Nc3ccc4c(c3)c3ccccc3n4CC)n2N)cc1	miR122 inh 54
C[C@@H]1CN([C@H](C)CO)C(=O)c2cc(C#Cc3ccccn3)cnc2O[C@H]1CN(C)C(=O)CCN1CCCCC1	none
C/C=C/c1ccc2c(c1)O[C@H](CN(C)C(=O)Cc1ccccn1)[C@@H](C)CN([C@@H](C)CO)S2(=O)=O	none
COCC(=O)N(C)C[C@@H]1Oc2cc(-c3cccc(F)c3)ccc2S(=O)(=O)N([C@@H](C)CO)C[C@H]1C	none
CCCC#Cc1cnc2c(c1)C(=O)N([C@H](C)CO)C[C@@H](C)[C@@H](CN(C)Cc1ccccc1)O2	none
CN1CC(c2ccc(C#N)cc2)C2(COc3ccccc3C2=O)C12C(=O)Nc1ccccc12 (stereo not drawn)	none
Cc1ccc(C)c(S(=O)(=O)Nc2ccc3cn[nH]c3c2)c1	none
Cc1cc(C)cc(NS(=O)(=O)c2ccc(NC(=S)NC(=O)c3cccs3)cc2)c1	none
C[C@H]1CN([C@@H](C)CO)S(=O)(=O)c2ccc(Br)cc2O[C@@H]1CN(C)CC1CCOCC1	none
C[C@@H]1CN([C@H](C)CO)C(=O)c2cc(C#CC3(O)CCCC3)cnc2O[C@H]1CN(C)C(=O)Cc1ccccc1	none
CCCC#Cc1cnc2c(c1)C(=O)N([C@H](C)CO)C[C@H](C)[C@H](CN(C)C(=O)Cc1ccccc1)O2	none
CO[C@H]1CN(C)C(=O)c2cc(NC(=O)c3ccc(F)cc3)ccc2OC[C@@H](C)N(C)C[C@@H]1C	none
C[C@H](CO)N1C[C@H](C)[C@@H](CN(C)Cc2cccc(F)c2)Oc2cc(C#Cc3ccccn3)ccc2S1(=O)=O	none
COc1ccc(-c2c(-c3ccccc3)c(C(=O)C(=O)NCCCN(C)C)n3ccc4cc(OC)c(OC)cc4c23)cc1OC	miR122 inh 37.5
C[C@H](CO)N1C[C@H](C)[C@H](CN(C)Cc2cccnc2)Oc2cc(-c3ccccc3)ccc2S1(=O)=O	none
C[C@H]1CN([C@@H](C)CO)C(=O)c2cc(C#CCC3CCCC3)cnc2O[C@@H]1CN(C)Cc1ccccn1	none
CO[C@H]1CN(C)C(=O)c2ccc(NC(C)=O)cc2OC[C@H](C)N(S(C)(=O)=O)C[C@@H]1C	none
C[C@H]1CN([C@@H](C)CO)C(=O)c2cc(-c3cccc(C#N)c3)cnc2O[C@H]1CN(C)C	none
C[C@H]1CN([C@@H](C)CO)C(=O)c2cc(N(C)C)ccc2O[C@H]1CN(C)Cc1ccc(C(=O)Nc2ccccc2N)cc1	none
C[C@H](CO)N1C[C@H](C)[C@H](CN(C)CC2CCOCC2)Oc2ncc(-c3ccc(C#N)cc3)cc2C1=O	none
C[C@H]1CN([C@@H](C)CO)C(=O)c2cc(-c3ccccc3)cnc2O[C@@H]1CN(C)C(=O)c1cccnc1	none
CCC(=O)Nc1ccc2c(c1)OC[C@@H](C)N(Cc1ccccc1F)C[C@H](C)[C@@H](OC)CN(C)C2=O	none
Cc1cc(C)nc(NS(=O)(=O)c2ccc(NC(=S)NC(=O)C3CCCC3)cc2)n1	miR122 inh 62
C[C@@H]1CN([C@@H](C)CO)C(=O)c2cc(-c3cccc(C(=O)N(C)C)c3)cnc2O[C@H]1CN(C)S(=O)(=O)c1ccc(F)cc1	none
CCn1c(SCC(=O)Nc2ccc(N3CCOCC3)cc2)nnc1-c1ccc(OC)cc1	none
C[C@@H]1CN([C@@H](C)CO)C(=O)c2cc(-c3cccc(C#N)c3)cnc2O[C@@H]1CN(C)C	none
